Results taken from the supplement of paper PMC9262897, “Low-cost anti-mycobacterial drug discovery using engineered E. coli” (Nature Communications, 2022).
Structures can show the parent of a compound that is named as a salt. ± gives the standard deviation of the averaged measurements.

These molecules were tested on E. coli TESEC Mtb Asd (assay: growth (OD600 after 10 h); higher = more growth (less inhibition)). Conditions: arabinose induction (level): Low; compound 0.1 mM; raw OD600 reference: median of DMSO wells 0.417, cell-free background 0.041.
Procedure: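 TESEC E. coli strains in which the native enzyme is deleted and replaced by arabinose-inducible Mtb Asd, DapB, CysH or TrpD, each grown in its selective medium. Strains were screened against the Prestwick library at 0.1 mM and 1% DMSO in 384-well format at low and high arabinose induction. Growth is read as OD600 after 10 h in triplicate.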

Row | Structure (SMILES) | growth
1 | CN(C)CCN(Cc1ccc(Cl)cc1)c1ccccn1 [Chloropyramine hydrochloride] | 0.43 ± 0.013
2 | O=C1NCCN1CCN1CCC(c2cn(-c3ccc(F)cc3)c3ccc(Cl)cc23)CC1 [Sertindole] | 0.0504 ± 0.003
3 | O=C1NCC2(CCN(CCc3ccccc3)CC2)O1 [Fenspiride hydrochloride] | 0.45 ± 0.025
4 | CC(C)[C@H]1CC[C@H](C(=O)N[C@H](Cc2ccccc2)C(=O)O)CC1 [Nateglinide] | 0.23 ± 0.021
5 | CCOC(=O)[C@H](CCc1ccccc1)N[C@@H](C)C(=O)N1CCC[C@H]1C(=O)O [Enalapril maleate] | 0.373 ± 0.067
6 | CC1(C)O[C@@H]2[C@@H](CO[C@@]3(COS(N)(=O)=O)OC(C)(C)O[C@@H]23)O1 [Topiramate] | 0.295 ± 0.057
7 | c1ccc2c(c1)CCCc1cc(NCCN3CCOCC3)nnc1-2 | 0.477 ± 0.044
8 | CC[C@@H]1C(=O)OC[C@@H]1Cc1cncn1C [Pilocarpine nitrate] | 0.279 ± 0.044
9 | Cn1ccnc1S [Methimazole] | 0.417 ± 0.096
10 | NC[C@H]1O[C@H](O[C@H]2[C@H](O)[C@@H](O[C@H]3O[C@H](CO)[C@@H](O)[C@H](N)[C@H]3O)[C@H](N)C[C@@H]2N)[C@H](N)C[C@@H]1O [Tobramycin] | 0.0468 ± 0.0021
11 | O=C1C(CC[S+]([O-])c2ccccc2)C(=O)N(c2ccccc2)N1c1ccccc1 (stereo not given) [Sulfinpyrazone] | 0.316 ± 0.087
12 | C=C1/C(=C\C=C2/CCC[C@]3(C)[C@@H]([C@H](C)CCCC(C)C)CC[C@@H]23)C[C@@H](O)C[C@@H]1O [Alfacalcidol] | 0.301 ± 0.066
13 | C[C@H](O)C(=O)Nc1c(I)c(C(=O)NC(CO)CO)c(I)c(C(=O)NC(CO)CO)c1I [Iopamidol] | 0.396 ± 0.035
14 | CCCCNc1cc(C(=O)O)cc(S(N)(=O)=O)c1Oc1ccccc1 [Bumetanide] | 0.449 ± 0.062
15 | CN(C)CCCOc1nn(Cc2ccccc2)c2ccccc12 [Benzydamine hydrochloride] | 0.348 ± 0.023
16 | CCn1nc(C(=O)O)c(=O)c2cc3c(cc21)OCO3 [Cinoxacin] | 0.244 ± 0.035
17 | CCCCOC(=O)c1ccc(N)cc1 [Butamben] | 0.304 ± 0.11
18 | C#C[C@]1(O)CC[C@H]2[C@@H]3CCC4=CCCC[C@@H]4[C@H]3CC[C@@]21C [Lynestrenol] | 0.387 ± 0.039
19 | CCc1c2c(nc3ccc(OC(=O)N4CCC(N5CCCCC5)CC4)cc13)-c1cc3c(c(=O)n1C2)COC(=O)[C@]3(O)CC [Irinotecan hydrochloride trihydrate] | 0.414 ± 0.026
20 | CN(C)CCn1nnnc1SCC1=C(C(=O)O)N2C(=O)[C@@H](NC(=O)Cc3csc(N)n3)[C@H]2SC1 [Cefotiam hydrochloride] | 0.34 ± 0.061

Row | Structure (SMILES) | growth
21 | O=S(=O)(O)c1cc(O)ccc1O [Ethamsylate] | 0.391 ± 0.0046
22 | NNC(=O)c1ccncc1 [Isoniazid] | 0.429 ± 0.083
23 | O=C(O)/C=C/c1ccc(Cn2ccnc2)cc1 [Ozagrel hydrochloride] | 0.422 ± 0.035
24 | NCCC[C@H](N)CC(=O)N[C@H]1CNC(=O)[C@H]([C@H]2C[C@H](O)NC(N)=N2)NC(=O)/C(=C/NC(N)=O)NC(=O)[C@H](CO)NC(=O)[C@H](CO)NC1=O [Viomycin sulfate] | 0.268 ± 0.016
25 | CC1CS(=O)(=O)CCN1/N=C/c1ccc([N+](=O)[O-])o1 (stereo not given) [Nifurtimox] | 0.237 ± 0.017
26 | CC(C)C(=O)Nc1ccc([N+](=O)[O-])c(C(F)(F)F)c1 [Flutamide] | 0.165 ± 0.01
27 | Nc1ccc(S(=O)(=O)Nc2cnc3ccccc3n2)cc1 [Sulfaquinoxaline sodium salt] | 0.396 ± 0.028
28 | Cc1cnc(NC(=O)C2=C(O)c3ccccc3S(=O)(=O)N2C)s1 [Meloxicam] | 0.296 ± 0.1
29 | CCCc1ncc(C[n+]2ccccc2C)c(N)n1 [Amprolium hydrochloride] | 0.386 ± 0.0088
30 | COc1cc(C(=O)OCCCN2CCCN(CCCOC(=O)c3cc(OC)c(OC)c(OC)c3)CC2)cc(OC)c1OC [Dilazep dihydrochloride] | 0.35 ± 0.051
31 | CC(C)(O/N=C(\C(=O)N[C@@H]1C(=O)N2C(C(=O)[O-])=C(C[n+]3ccccc3)CS[C@H]12)c1csc(N)n1)C(=O)O [Ceftazidime pentahydrate] | 0.0679 ± 0.011
32 | O=C(c1ccc(OCCN2CCCCC2)cc1)c1c(-c2ccc(O)cc2)sc2cc(O)ccc12 [Raloxifene hydrochloride] | 0.0566 ± 0.0034
33 | CS(=O)(=O)c1ccc([C@@H](O)[C@@H](CO)NC(=O)C(Cl)Cl)cc1 [Thiamphenicol] | 0.0618 ± 0.0034
34 | CN(C)CC/C=C1\c2ccccc2CSc2ccccc21 [Dosulepin hydrochloride] | 0.263 ± 0.0048
35 | CCOc1nc2cccc(C(=O)O)c2n1Cc1ccc(-c2ccccc2-c2nnn[nH]2)cc1 [Candesartan] | 0.265 ± 0.029
36 | CCc1cc(C(N)=S)ccn1 [Ethionamide] | 0.324 ± 0.1
37 | CN(C)CCCC1(c2ccc(F)cc2)OCc2cc(C#N)ccc21 (stereo not given) [Citalopram Hydrobromide] | 0.397 ± 0.051
38 | Cn1c(=O)c2c(ncn2C)n(C)c1=O [Caffeine] | 0.352 ± 0.11
39 | COc1ccc(C(=O)NCc2ccc(OCCN(C)C)cc2)cc1OC [Itopride] | 0.365 ± 0.11
40 | Cn1cnc([N+](=O)[O-])c1Sc1ncnc2[nH]cnc12 [Azathioprine] | 0.261 ± 0.043
